Legend:
Assay in all cases: log2 ratio of Biotin-Ahx-Ub-VS probe labelling (fragment/DMSO); higher = less target engagement (more negative = stronger competition), active = hit call of the paper (q ≤ 0.05, log2 ratio ≤ -1)
Conditions in all cases: compound concentration: 200 uM; treatment time: 3 h
USP34 = USP34 (UniProt Q70CQ2)
Method in brief: (§1)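 Average log2 ratios of fragment over vehicle were obtained by unpaired t-test from global-median-normalised Spectronaut label-free quantities. Proteins with ≥2 unique peptides were included. HEK293T lysate (495 µg per sample) was treated in triplicate with fragment at 200 µM or vehicle for 3 h, then with Biotin-Ahx-Ub-VS at 0.5 µM final for 1 h, and labelled DUBs were NeutrAvidin-enriched and run by diaPASEF LC-MS/MS.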

USP36 = target: T1, USP36 (UniProt Q9P275)
T1 sequence (whole entry): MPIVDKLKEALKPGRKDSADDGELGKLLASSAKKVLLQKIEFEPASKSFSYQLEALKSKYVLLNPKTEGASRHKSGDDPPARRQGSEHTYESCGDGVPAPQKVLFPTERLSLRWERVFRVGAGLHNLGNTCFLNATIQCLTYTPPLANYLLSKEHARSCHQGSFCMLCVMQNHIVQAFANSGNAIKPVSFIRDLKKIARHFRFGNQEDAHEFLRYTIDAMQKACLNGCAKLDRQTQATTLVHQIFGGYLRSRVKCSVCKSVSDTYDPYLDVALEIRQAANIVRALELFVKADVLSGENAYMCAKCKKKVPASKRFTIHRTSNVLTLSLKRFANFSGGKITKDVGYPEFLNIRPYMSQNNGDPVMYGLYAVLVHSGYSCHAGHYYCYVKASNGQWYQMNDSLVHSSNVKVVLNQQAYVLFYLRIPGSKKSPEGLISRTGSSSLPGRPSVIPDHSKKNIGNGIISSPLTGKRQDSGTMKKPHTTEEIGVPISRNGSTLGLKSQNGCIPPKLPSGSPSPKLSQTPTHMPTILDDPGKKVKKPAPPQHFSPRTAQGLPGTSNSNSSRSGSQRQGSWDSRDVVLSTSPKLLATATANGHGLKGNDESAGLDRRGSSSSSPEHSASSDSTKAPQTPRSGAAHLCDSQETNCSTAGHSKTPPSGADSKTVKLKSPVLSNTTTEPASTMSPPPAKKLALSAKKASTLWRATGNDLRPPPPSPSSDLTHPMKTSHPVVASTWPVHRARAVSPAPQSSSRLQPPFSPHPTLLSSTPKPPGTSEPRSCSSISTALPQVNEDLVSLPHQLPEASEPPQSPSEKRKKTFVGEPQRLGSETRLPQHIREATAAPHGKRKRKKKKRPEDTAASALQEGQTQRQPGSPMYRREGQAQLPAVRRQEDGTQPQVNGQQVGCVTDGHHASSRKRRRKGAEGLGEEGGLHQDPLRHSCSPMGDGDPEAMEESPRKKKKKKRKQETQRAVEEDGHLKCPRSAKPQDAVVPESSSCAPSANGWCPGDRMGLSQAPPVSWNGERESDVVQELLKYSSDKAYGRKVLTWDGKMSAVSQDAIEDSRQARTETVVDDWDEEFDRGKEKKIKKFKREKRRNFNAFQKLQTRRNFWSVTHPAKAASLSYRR
Method in brief: as §1

USP38 = target: T2, USP38 (UniProt Q8NB14)
T2 sequence (whole entry): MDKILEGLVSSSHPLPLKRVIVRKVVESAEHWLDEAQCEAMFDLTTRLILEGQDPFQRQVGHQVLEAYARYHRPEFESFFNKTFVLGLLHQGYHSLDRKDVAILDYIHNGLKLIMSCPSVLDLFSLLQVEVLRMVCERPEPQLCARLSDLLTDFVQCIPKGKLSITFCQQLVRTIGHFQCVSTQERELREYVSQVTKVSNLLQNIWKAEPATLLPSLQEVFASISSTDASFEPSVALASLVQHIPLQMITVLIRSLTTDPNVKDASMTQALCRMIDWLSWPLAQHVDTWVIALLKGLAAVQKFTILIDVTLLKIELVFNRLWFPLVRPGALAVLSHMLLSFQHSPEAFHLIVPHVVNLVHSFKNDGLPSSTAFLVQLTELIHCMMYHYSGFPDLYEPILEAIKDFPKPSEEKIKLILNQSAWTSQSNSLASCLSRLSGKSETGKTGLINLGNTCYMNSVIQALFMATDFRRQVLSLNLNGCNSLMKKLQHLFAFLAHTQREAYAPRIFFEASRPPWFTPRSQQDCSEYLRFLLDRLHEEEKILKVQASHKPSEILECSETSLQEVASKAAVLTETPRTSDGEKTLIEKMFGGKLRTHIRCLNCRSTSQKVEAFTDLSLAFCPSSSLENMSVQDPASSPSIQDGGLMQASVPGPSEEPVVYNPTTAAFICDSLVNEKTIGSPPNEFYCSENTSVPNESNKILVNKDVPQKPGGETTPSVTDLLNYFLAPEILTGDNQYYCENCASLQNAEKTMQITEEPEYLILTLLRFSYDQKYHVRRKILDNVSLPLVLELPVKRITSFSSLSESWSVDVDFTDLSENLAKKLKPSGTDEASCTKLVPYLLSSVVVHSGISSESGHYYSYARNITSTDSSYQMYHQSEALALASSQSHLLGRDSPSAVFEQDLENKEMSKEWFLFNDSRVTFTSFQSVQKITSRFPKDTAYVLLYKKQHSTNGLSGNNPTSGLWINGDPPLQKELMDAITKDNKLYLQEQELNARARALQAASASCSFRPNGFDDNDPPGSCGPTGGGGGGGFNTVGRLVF
Method in brief: as §1

USP39 = target: T3, USP39 (UniProt Q53GS9)
T3 sequence (whole entry): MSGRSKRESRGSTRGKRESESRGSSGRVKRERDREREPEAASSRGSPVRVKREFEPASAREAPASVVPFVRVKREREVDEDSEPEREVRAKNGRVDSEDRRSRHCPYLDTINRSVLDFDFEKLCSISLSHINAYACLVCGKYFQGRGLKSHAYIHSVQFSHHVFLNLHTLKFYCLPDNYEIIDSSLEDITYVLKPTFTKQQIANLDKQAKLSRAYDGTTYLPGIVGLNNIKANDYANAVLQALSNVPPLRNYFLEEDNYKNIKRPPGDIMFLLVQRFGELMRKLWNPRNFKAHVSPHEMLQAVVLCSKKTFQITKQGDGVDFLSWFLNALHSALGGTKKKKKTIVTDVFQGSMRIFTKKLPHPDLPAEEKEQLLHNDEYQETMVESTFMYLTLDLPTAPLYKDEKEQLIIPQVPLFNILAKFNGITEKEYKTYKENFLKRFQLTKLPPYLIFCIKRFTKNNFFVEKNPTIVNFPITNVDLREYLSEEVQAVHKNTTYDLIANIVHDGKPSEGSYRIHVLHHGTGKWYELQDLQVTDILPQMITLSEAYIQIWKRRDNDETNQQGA
Method in brief: as §1

USP4 = target: T4, USP4 (UniProt Q13107)
T4 sequence (whole entry): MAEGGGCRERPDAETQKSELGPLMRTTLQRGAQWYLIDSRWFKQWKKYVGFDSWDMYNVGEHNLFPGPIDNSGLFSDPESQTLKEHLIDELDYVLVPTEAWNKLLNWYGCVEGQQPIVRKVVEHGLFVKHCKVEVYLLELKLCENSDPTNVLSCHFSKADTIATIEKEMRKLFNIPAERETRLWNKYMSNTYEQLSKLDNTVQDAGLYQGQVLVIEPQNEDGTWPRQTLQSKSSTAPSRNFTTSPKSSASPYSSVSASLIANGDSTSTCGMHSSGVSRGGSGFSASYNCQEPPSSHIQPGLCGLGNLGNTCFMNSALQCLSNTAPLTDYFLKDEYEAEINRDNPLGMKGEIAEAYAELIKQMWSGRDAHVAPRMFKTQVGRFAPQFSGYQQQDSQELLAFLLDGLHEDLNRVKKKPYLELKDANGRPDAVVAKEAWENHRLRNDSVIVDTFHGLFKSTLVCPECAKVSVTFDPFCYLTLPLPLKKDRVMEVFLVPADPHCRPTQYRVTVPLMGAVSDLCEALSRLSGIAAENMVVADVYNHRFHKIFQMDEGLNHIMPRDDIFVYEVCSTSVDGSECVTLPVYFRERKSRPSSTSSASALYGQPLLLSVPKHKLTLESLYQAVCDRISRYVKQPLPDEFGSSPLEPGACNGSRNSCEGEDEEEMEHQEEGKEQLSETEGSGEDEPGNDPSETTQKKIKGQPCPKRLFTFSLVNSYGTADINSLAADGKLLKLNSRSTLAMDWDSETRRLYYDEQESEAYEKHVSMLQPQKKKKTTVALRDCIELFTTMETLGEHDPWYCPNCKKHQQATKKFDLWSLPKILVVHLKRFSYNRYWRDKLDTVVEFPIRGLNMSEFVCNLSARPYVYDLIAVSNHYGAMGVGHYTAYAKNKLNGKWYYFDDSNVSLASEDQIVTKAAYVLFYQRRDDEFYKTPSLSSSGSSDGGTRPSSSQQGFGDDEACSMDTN
Method in brief: as §1

Measured: log2 ratio of Biotin-Ahx-Ub-VS probe labelling

Chain of USP34 (Q70CQ2 whole entry, the tested form may be a part): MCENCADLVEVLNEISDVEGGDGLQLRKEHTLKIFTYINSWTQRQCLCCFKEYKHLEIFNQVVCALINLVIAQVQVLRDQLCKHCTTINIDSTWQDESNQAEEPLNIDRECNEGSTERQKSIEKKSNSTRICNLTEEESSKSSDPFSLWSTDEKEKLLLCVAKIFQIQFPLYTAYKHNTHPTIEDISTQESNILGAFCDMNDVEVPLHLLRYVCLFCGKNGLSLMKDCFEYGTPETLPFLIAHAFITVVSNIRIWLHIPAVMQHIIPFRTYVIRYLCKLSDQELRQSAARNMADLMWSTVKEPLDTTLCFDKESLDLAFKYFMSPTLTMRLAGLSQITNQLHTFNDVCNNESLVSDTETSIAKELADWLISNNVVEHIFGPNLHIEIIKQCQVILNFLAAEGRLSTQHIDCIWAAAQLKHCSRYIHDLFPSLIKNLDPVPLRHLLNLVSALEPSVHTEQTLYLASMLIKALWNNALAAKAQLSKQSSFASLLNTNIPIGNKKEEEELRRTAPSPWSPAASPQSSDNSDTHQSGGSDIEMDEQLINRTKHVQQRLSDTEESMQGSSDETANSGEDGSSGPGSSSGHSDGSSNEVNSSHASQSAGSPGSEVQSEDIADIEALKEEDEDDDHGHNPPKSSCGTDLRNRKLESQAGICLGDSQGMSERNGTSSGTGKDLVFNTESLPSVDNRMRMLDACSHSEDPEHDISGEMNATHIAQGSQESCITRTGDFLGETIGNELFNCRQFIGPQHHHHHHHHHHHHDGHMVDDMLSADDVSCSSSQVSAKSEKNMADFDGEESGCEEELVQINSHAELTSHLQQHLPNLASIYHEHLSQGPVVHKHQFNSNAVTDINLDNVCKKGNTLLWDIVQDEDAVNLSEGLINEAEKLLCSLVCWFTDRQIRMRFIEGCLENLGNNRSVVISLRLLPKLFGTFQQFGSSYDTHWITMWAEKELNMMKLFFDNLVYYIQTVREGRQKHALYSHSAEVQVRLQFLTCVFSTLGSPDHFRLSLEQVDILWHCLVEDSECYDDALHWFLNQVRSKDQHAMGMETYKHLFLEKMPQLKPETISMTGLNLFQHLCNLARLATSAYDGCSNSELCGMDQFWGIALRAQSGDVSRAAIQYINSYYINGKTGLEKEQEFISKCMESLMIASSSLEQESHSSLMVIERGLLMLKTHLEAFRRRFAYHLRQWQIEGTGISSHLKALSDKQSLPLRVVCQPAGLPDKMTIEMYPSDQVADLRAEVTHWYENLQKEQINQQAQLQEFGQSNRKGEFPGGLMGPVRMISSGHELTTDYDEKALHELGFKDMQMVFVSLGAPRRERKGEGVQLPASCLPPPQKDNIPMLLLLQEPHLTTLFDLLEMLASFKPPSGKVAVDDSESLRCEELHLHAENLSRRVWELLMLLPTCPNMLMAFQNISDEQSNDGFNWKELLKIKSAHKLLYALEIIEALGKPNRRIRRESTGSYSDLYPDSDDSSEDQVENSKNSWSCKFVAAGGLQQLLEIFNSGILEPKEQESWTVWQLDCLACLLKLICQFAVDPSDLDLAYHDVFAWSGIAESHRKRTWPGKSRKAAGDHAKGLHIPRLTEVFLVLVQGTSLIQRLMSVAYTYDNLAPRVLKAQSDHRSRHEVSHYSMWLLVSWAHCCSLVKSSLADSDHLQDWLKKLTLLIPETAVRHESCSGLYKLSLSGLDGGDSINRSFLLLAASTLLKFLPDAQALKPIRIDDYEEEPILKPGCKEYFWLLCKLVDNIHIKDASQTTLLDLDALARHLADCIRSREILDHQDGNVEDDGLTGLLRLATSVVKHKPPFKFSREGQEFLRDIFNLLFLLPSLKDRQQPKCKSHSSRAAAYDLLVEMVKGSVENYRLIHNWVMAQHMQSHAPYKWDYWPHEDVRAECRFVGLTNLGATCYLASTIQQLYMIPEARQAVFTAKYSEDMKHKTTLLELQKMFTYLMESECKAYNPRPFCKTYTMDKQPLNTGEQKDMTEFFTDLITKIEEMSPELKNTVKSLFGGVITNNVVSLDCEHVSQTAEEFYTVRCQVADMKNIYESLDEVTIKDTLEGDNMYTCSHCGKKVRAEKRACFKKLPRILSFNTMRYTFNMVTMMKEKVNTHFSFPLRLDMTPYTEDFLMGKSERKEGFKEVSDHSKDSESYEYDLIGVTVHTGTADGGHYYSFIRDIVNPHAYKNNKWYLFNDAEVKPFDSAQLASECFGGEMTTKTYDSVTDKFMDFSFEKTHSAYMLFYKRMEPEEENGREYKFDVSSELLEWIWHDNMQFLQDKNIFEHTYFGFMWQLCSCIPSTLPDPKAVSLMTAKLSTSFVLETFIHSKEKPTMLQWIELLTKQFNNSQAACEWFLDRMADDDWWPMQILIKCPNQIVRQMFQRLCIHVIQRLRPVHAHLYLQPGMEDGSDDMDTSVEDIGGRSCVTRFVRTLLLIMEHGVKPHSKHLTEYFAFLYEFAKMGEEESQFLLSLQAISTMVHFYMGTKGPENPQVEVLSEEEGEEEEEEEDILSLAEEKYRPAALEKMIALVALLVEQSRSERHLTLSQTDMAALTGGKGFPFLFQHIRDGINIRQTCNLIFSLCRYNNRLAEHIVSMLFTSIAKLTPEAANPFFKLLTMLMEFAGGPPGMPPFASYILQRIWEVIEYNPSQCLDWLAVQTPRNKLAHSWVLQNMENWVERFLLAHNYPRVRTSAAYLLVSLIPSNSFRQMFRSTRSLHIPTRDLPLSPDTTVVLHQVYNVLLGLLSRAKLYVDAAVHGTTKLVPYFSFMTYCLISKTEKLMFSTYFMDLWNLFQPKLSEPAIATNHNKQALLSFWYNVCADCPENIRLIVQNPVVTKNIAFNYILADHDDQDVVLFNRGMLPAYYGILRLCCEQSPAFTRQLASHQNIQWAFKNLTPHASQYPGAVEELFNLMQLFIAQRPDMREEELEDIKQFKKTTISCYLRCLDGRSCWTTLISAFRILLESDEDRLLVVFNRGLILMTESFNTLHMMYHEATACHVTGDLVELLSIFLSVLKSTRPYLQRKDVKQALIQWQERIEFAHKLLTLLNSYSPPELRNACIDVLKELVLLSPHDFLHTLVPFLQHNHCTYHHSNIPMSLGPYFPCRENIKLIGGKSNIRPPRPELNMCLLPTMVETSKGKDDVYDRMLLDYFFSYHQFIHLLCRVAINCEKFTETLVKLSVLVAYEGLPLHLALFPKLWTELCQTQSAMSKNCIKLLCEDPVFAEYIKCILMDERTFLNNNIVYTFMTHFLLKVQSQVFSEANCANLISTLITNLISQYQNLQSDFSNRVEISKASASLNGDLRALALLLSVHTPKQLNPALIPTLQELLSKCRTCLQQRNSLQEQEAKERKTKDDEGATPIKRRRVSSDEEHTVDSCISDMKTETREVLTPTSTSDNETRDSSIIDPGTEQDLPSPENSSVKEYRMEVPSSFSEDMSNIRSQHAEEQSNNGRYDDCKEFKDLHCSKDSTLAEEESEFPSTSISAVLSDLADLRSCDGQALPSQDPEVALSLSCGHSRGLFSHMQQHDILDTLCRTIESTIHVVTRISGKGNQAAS

O=C(CCl)NCCc1cccc2ccccc12
inactive: USP34 -0.192 | USP36 -0.0173 | USP38 0.0792 | USP39 -0.0508 | USP4 0.143

Reference: the supplement of paper PMC11732987, “Enantioselective OTUD7B fragment discovery through chemoproteomics screening and high-throughput optimisation” (Communications Chemistry, 2025)
